Source: PubChem BioAssay (several laboratories)
Sampled rows, rich in hits. Any-hit rate of the full collection: about 28%.
DAT uptake mod: changed hDAT dopamine uptake under cocaine IC80, either direction, primary screen, cocaine antagonist project, cell-based, LLC-PK1 hDAT, [14C]-dopamine uptake, MLSMR; Sodium-dependent dopamine transporter (Homo sapiens), Q01959; LLC-PK1 hDAT cells, [14C]-dopamine uptake with cocaine IC80; actives deviate in either direction; B-score at 10 µM; 110,000 tested, 1.3% active; AID 449768, 2010;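 active = Z score or B-score, a plate-position-corrected score, falls beyond the plate's 99.7% confidence bounds, in either direction; inactive = both scores lie inside the 99.7% bounds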
CYP2C19 inhib: blockers of cytochrome P450 2C19 activity – biochemical, luminescence, ADME assay, primary screen; CYP2C19 Supersomes, luciferin-H EGE luminescence, 30 min; AID 778, 2007; 96,000 tested, 21% active; inhibition, % at 5 µM; P33261;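 active = CYP2C19 inhibition above a set limit at 5 µM in the primary screen, cut at about 50% in these data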
CYP2C9 inhib: blockers of cytochrome P450 2C9 activity – biochemical, luminescence, ADME assay, primary screen. P11712. CYP2C9 Supersomes, luciferin-H conversion. inhibition, % at 5 µM. 96,000 tested, 20% active;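 active = blocking of liver enzyme CYP2C9 beyond about 50% at 5 µM, limit read from the data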
CYP2C19 activ: human CYP2C19 activators, primary screen, biochemical, luminescence; recombinant CYP2C19, luciferin-H EGE luminescence; active compounds read high; 0 = fully inhibited enzyme, 1 = untreated enzyme; activation factor at 5 µM; 96,000 tested, under 10 active; AID 1025, 2008;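 active = activation factor of at least 2 at 5 µM in the primary screen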
CYP2C9 act: human CYP2C9 activators, primary screen, biochemical, luminescence; recombinant CYP2C9, luciferin-H conversion; active compounds read high; factor 1 = untreated enzyme, 0 = blocked; activation factor at 5 µM; 96,000 tested, 1.4% active; AID 1024, 2008;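 active = activation factor of 2 or more for CYP2C9 at a 5 µM dose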
D1 allo mod: D1 CRE-luciferase signal change, two-sided – cell-based, HEK293 D1, dopamine EC30, D1 allosteric modulator project, primary screen; D(1A) dopamine receptor (Homo sapiens), P21728; dopamine EC30 potentiation; actives deviate in either direction; B-score at 10 µM; 58,000 tested, 5.9% active; AID 641, 2007;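 active = luminescence count or its row- and column-corrected plate score outside the 99.7% band of the plate's sample wells, on either side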
Target sequence (P21728 whole entry, looked up): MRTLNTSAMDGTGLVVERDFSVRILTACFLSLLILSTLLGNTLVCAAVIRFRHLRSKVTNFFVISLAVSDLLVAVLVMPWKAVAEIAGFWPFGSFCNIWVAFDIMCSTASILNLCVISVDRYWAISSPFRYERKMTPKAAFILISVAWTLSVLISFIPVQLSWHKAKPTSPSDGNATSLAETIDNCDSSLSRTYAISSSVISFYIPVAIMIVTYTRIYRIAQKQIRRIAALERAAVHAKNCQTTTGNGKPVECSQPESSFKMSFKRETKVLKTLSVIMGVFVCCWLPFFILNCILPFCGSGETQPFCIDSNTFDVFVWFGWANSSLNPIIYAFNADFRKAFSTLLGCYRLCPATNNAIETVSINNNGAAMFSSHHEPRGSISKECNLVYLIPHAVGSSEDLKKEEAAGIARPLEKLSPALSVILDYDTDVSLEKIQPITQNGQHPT
Of the large screens only hits and unclear results are named; the others gave an inactive call.

CCN(CC)S(=O)(=O)c1ccc2oc(SCC3CN=C(c4ccc(OC)cc4)S3)nc2c1 (stereo not given)	CYP2C9 inhib 79
Cn1nnnc1SCC(=O)NCc1cccs1	none (no result: CYP2C19 inhib, CYP2C9 inhib, CYP2C19 activ, CYP2C9 act, D1 allo mod)
CC(=O)c1ccc(-n2nncc2C)cc1	none (no result: D1 allo mod)
CC(c1ccc(Br)cc1)N1CC23C=CC(O2)C(C(=O)O)C3C1=O (stereo not given)	none
Cc1ccc(C(=O)C(NC(=O)c2ccco2)Nc2sc3c(c2C(N)=O)CCCC3)cc1 (stereo not given)	none (no result: CYP2C19 inhib, CYP2C9 inhib, CYP2C19 activ, CYP2C9 act, D1 allo mod)
COc1cccc(-c2nn(C)c3sc(C(=O)NCc4ccc(C)o4)cc23)c1	CYP2C9 inhib 54
O=c1[nH]cnc2c1N1CCC2CC1	none
C=C(C)COc1ccc(-c2[nH]ncc2Oc2ccccc2OCC)c(O)c1	CYP2C19 inhib 96, CYP2C9 inhib 100
CCOc1ccc(NS(=O)(=O)c2cc(Cl)ccc2OC)cc1	CYP2C9 inhib 91.4
COC(=O)/C=C/S(=O)(=O)c1ccc(NC(C)=O)cc1	none
COC(=O)c1sc(NC(=O)C2CCCO2)c(C(=O)OC)c1C (stereo not given)	CYP2C19 inhib 51 (no result: D1 allo mod)
O=C(O)c1ccc(NS(=O)(=O)c2ccc(Cl)c(Cl)c2)cc1O	none
COC(=O)CSc1ccc2nnc(-c3ccc(F)cc3)n2n1	none
Cc1cccc(-n2ncc3c(N4CCN(c5nc(C)cc(C)n5)CC4)ncnc32)c1	none (no result: DAT uptake mod, CYP2C19 inhib, CYP2C9 inhib, CYP2C19 activ, CYP2C9 act)
Cc1ccc(NC(=O)C2CCCN(S(=O)(=O)c3c(C)noc3C)C2)cc1F (stereo not given)	none
CCOc1cc(C(=S)N2CCCC2)ccc1OCC(=O)Nc1c(C)cc(C)cc1C	none (no result: CYP2C19 inhib, CYP2C9 inhib, CYP2C19 activ, CYP2C9 act, D1 allo mod)
COc1ccc(NC(=O)c2ccc(-n3nc(C)c[n+]3[O-])cc2)cc1	none
O=S(=O)(c1ccccc1)N1CCN(Cc2cccc(Cl)c2)CC1	CYP2C19 inhib 70.1, CYP2C9 inhib 60.8
O=C(O)Cc1ccc(C(=O)c2cccs2)s1	none
Nc1ccc(Sc2cnn(-c3ccccc3)c(=O)c2Cl)cc1	CYP2C19 inhib 99, CYP2C9 inhib 91 (no result: D1 allo mod)
CCN(CC)S(=O)(=O)c1cccc(C(=O)NCC2CCCO2)c1 (stereo not given)	none (no result: D1 allo mod)
CCCCn1nnnc1NCc1ccc(OC)c(OC)c1OC	CYP2C19 inhib 70
CC(C)(C)NS(=O)(=O)c1ccc(CCC(=O)N2CCCCC2)cc1	CYP2C19 inhib 60.7
Cc1cccc(N2CCN(CCNC(=O)c3cc4c(s3)CS(=O)(=O)C4)CC2)c1C	CYP2C9 inhib 53
Cc1ccc(NC(=O)CSc2nnc(-c3ccc(S(=O)(=O)N4CCCC4)cc3)o2)cc1C	CYP2C9 inhib 54
Cc1c(F)cccc1NS(=O)(=O)c1ccccc1C#N	CYP2C19 inhib 58.9
CSc1ccc(CNc2ccc(C)c(C)c2)cc1	CYP2C19 inhib 98.3 (no result: D1 allo mod)
CCOC(=O)C(NC=O)(NC(C)(C)C)C(=O)OCC	none (no result: D1 allo mod)
CSc1nnc(C)c(/C=C/Nc2ccc(Cl)cc2)n1	CYP2C9 inhib 57 (no result: D1 allo mod)
O=C(Cc1c[nH]c2ccccc12)Nc1nc2ccccc2[nH]1	CYP2C19 inhib 54.1, CYP2C9 inhib 58.3
Cc1ccc(C(=O)N(c2ccccc2)C2CC(C)N(C(=O)c3ccco3)c3ccccc32)cc1 (stereo not given)	CYP2C19 inhib 52.0, CYP2C9 inhib 94.1 (no result: D1 allo mod)
CC1CN(S(=O)(=O)c2ccc(NC(=O)CCCN3C(=O)c4ccccc4C3=O)cc2)CC(C)O1 (stereo not given)	CYP2C9 inhib 50.2
Cc1c(Br)ccc(NC(=O)CCN2C(=O)C3C4CCC(C4)C3C2=O)c1C (stereo not given)	none (no result: D1 allo mod)
Cc1ccc(-c2n[nH]c(=S)n2/N=C/C=C/c2ccccc2[N+](=O)[O-])cc1	CYP2C9 inhib 58 (no result: D1 allo mod)
O=C(c1ccc(F)cc1)N1CCN(Cc2ccccc2Br)CC1	CYP2C19 inhib 98, CYP2C9 inhib 69
CC(C)(C)n1nnnc1C(c1cc2cc3c(cc2[nH]c1=O)OCCO3)N1CCSCC1 (stereo not given)	none
CCCSC1=C(C#N)C(c2cccs2)C(C(=O)Nc2ccccc2)=C(C)N1 (stereo not given)	none (no result: CYP2C19 inhib, CYP2C9 inhib, CYP2C19 activ, CYP2C9 act, D1 allo mod)
c1ccc(CCn2c3ccccc3c3nnc(SCc4ccc5nonc5c4)nc32)cc1	none (no result: D1 allo mod)
O=C(OCCN1CCOCC1)C(c1ccccc1)c1ccccc1	CYP2C19 inhib 69.9, CYP2C9 inhib 56.4
O=C(NCc1ccccc1)C(c1ccc(O)cc1)N(C(=O)Cn1nnc(-c2cccs2)n1)c1ccc2c(c1)OCCO2 (stereo not given)	none (no result: CYP2C19 inhib, CYP2C9 inhib, CYP2C19 activ, CYP2C9 act, D1 allo mod)
CCOC(=O)C1CCN(C(=O)COc2ccc(Cl)cc2Cl)CC1	CYP2C19 inhib 80
Cc1nc(NCc2ccco2)[nH]c(=O)c1CCC(C)C	CYP2C19 inhib 57
O=C(NCCC1=CCCCC1)C(=O)NCc1ccccc1Cl	none (no result: D1 allo mod)
c1ccc(-c2cc3c(N4CCOCC4)ncnc3s2)cc1	CYP2C19 inhib 79, D1 allo mod 14
Cc1cc2ccccc2n1CCNC(=O)C1CCCCC1	CYP2C19 inhib 68 (no result: D1 allo mod)
C=CC1C(N2CCOCC2)C(C)(C)S1(=O)=O (stereo not given)	none
COc1ccc(OCC(=O)Nc2cccc(OC)c2)cc1	CYP2C19 inhib 70.8
O=C(CNC(=O)c1ccco1)OCN1C(=O)c2ccccc2C1=O	none
O=C(COC(=O)c1ccc(NS(=O)(=O)c2ccc3c(c2)OCCO3)cc1)NCC1CCCO1 (stereo not given)	CYP2C9 inhib 83
CS(=O)(=O)N(CC(=O)Nc1ccccc1)Cc1ccc(Cl)cc1	CYP2C19 inhib 96.1, CYP2C9 inhib 88.7 (no result: D1 allo mod)
CCOC(=O)COc1ccc(-c2nnc(-c3ccccc3)o2)cc1	none (no result: D1 allo mod)
COc1ccc(/C=N/n2cnnc2)cc1COc1ccccn1	none
CCSc1nnc(-c2ccccc2NC(C)=O)c(=O)[nH]1	none
Cc1ccc(-n2nc(C(=O)N/N=C/c3cccc(C(F)(F)F)c3)c3ccccc3c2=O)cc1C	none (no result: D1 allo mod)
C=C(C)C1(O)OC(=O)C=C1OC (stereo not given)	none (no result: CYP2C19 inhib, CYP2C9 inhib, CYP2C19 activ, CYP2C9 act, D1 allo mod)
O=c1[nH]nc(Cc2ccc(-c3ccc(Cl)cc3)o2)c2ccccc12	none (no result: D1 allo mod)
COCCCn1c(SCC(=O)Nc2nnc(C)s2)nnc1-c1ccoc1C	CYP2C9 inhib 81.9
O=Nc1c2nc3ccccc3n(O)c-2c2ccccc12	none
CCn1cc(C(=O)O)c(=O)c2cnc(N3CCN(C(=O)Nc4cccc5ccccc45)CC3)nc21	none (no result: DAT uptake mod)
O=C(NCC1CCN(c2ccc(S(=O)(=O)N3CCOCC3)cc2)CC1)c1cccc(Cl)c1	none (no result: D1 allo mod)
O=C(NCc1cccs1)c1ccncc1	none
